# Laboratory results from PubChem BioAssay.
# For part of these data: Entries with a potency or affinity are not part of this list. Calls of active or inactive are those of the source.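 Rule for the calls, unless noted: active = at least 20% inhibition of 6-phosphogluconate dehydrogenase activity; inactive = the rest.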 Peptide text beside a SMILES is read from it. * marks the point of attachment. For = O=C*
# Legend:
# [1] = target: 6-phosphogluconate dehydrogenase, decarboxylating (Homo sapiens) (UniProt P52209); assay: inhibition of human phosphogluconate dehydrogenase – biochemical, recombinant enzyme, NADPH absorbance, primary screen (AID 1159550); conditions: recombinant 6PGD, NADPH absorbance 341 nm; at 10 µM; stronger effect = higher value
# [2] = target: Mitogen-activated protein kinase 7 (Homo sapiens) (UniProt Q13164); assay: Gal4-ERK5 driven luciferase induction – cell-based, HTS, primary screen (AID 1508626;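 active = luciferase signal above three times the same-plate solvent-only control wells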;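 note: luciferase driven by Gal4-ERK5 fusion binding five Gal4 sites before minimal TATA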); conditions: HeLa Gal4-ERK5 transactivation, 18 h, at 5 µM, stronger effect = higher value
# [3] = P. berghei load reduction in hepatocytes – cell-based, HepG2, luciferase luminescence, HepG2 viability, primary screen (AID 624349; in the data active = parasite load remaining mostly below about 12%, no sharp cut-off; inactive = mostly above about 10%;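 note: 100% = mean of DMSO negative control wells on the same plate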); conditions: P. berghei liver stage in HepG2, luciferase luminescence, concentration not given here; parasite load remaining: stronger effect = lower value; viability: measured here: HepG2 viability without parasites
# [4] = blockers of polyQ-driven CASP3 activation – cell-based (AID 1583); conditions: polyglutamine-induced caspase-3 activation, cell assay; stronger effect = higher value;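 tested at 10 µM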
# [5] = yeast 75Q aggregation reduction – 75Q-TubU reporter (AID 1593); conditions: Yeast 75Q polyglutamine aggregation reporter
# [6] = restoration of touch response, mutant HTT neurons – whole organism, C. elegans mechanosensory neurons, N-terminal huntingtin (AID 1599); conditions: C. elegans polyQ-huntingtin mechanosensory neurons, stronger effect = higher value
# [7] = blockers of cytochrome c efflux from mitochondria – biochemical, purified mitochondria (AID 1603); conditions: stronger effect = lower value;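 note: mouse liver mitochondria challenged with calcium chloride; signal normalized to the plate average as 100%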
# [8] = polyglutamine aggregate formation blockers (AID 1604); conditions: polyglutamine-induced protein aggregation inhibition assay; stronger effect = higher value; tested at 2.5 µM
# [9] = glutamate transport activators, MN-1 cells, MN-1 cell line (AID 1612); conditions: MN-1 motor neuron cells, stronger effect = higher value;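 note: tested at 1 µM final; 0% = mean of DMSO vehicle wells on each plate; positive means more glutamate uptake than control and negative means less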
# [10] = GFP-Q80 aggregate reduction, neuronal-like cells, cell-based, NGF-treated PC12, GFPQ80 (AID 1614); conditions: PC12 NGF-treated GFP-polyQ80 inclusion reduction;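 note: lower means fewer inclusions and 0 means no inclusions at all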
# [11] = 75Q-TubH aggregate inhibition, S. cerevisiae, yeast (AID 1616); conditions: S. cerevisiae 75Q-TubH polyglutamine aggregation suppression; stronger effect = higher value
# [12] = target: Calcium-dependent protein kinase 1 (Plasmodium falciparum (isolate 3D7)) (UniProt P62344); assay: PfCDPK1 kinase inhibitors, biochemical, TCAMS library (AID 1159585; cut-off not given, nearly all actives have IC50 up to about 0.98 µM;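 note: inhibitors leave more ATP so luminescence rises with inhibition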); conditions: recombinant PfCDPK1, Kinase-Glo ATP depletion luminescence
# [13] = target: Plasmodium falciparum protein kinase 6 (PK6, PF3D7_1337100) (UniProt Q8IDW1); assay: PfPK6 kinase inhibitors, biochemical, TCAMS library (AID 1159586; call rule not given here); conditions: recombinant PfPK6, Kinase-Glo ATP depletion luminescence
# [14] = target: Protein kinase 7 (PK7), Plasmodium falciparum 3D7 (PF3D7_0213400) (UniProt Q7YTF7); assay: inhibition of Plasmodium PK7 catalytic activity – biochemical, TCAMS antimalarial set, Kinase-Glo luminescence (AID 1159587; call rule not given here); conditions: recombinant PfPK7, Kinase-Glo ATP depletion luminescence
# [15] = target: Calcium-dependent protein kinase 4 (Plasmodium falciparum (isolate 3D7)) (UniProt Q8IBS5); assay: PfCDPK4 kinase inhibitors, biochemical, TCAMS library (AID 1159588; cut-off not given, nearly all actives have IC50 up to about 0.91 µM); conditions: recombinant PfCDPK4, Kinase-Glo ATP depletion luminescence
# Calcium-dependent protein kinase 4 (Plasmodium falciparum (isolate 3D7)), sequence (Q8IBS5 whole entry, looked up): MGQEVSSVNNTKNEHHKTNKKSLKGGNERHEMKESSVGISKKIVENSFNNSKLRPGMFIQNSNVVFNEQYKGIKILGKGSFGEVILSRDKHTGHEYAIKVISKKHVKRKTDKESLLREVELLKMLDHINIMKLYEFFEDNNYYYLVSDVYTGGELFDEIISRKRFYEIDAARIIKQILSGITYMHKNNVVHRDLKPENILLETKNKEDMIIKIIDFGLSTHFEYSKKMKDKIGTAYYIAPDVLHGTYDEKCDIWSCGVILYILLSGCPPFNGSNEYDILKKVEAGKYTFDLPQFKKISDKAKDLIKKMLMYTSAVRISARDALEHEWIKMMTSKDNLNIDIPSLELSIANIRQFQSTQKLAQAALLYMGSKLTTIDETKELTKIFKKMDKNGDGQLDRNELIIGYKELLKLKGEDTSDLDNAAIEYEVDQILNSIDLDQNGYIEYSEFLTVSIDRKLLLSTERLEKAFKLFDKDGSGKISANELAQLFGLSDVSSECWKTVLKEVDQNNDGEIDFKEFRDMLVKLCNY
# Mitogen-activated protein kinase 7 (Homo sapiens), sequence (Q13164 whole entry, looked up, the tested form may be a part): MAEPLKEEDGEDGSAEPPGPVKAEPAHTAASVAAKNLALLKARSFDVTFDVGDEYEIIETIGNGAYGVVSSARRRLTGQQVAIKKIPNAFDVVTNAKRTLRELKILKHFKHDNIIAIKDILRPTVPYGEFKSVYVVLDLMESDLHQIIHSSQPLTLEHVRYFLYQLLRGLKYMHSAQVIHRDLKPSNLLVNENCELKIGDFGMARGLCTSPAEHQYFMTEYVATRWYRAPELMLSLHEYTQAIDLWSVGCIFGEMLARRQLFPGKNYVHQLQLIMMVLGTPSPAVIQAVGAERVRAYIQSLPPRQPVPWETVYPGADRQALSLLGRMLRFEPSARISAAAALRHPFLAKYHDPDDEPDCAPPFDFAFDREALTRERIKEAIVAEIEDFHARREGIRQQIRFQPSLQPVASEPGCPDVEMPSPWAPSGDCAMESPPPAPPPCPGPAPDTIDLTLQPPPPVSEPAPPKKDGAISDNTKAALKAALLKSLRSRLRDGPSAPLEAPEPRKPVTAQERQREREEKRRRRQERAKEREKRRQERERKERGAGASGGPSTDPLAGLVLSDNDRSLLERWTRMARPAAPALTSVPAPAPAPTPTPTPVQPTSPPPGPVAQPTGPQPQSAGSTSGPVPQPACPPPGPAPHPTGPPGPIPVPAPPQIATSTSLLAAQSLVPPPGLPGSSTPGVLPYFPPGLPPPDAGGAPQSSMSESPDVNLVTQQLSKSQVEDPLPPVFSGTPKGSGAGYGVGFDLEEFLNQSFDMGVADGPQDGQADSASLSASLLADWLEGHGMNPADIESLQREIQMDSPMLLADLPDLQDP
# 6-phosphogluconate dehydrogenase, decarboxylating (Homo sapiens), sequence (P52209 whole entry, looked up, the tested form may be a part): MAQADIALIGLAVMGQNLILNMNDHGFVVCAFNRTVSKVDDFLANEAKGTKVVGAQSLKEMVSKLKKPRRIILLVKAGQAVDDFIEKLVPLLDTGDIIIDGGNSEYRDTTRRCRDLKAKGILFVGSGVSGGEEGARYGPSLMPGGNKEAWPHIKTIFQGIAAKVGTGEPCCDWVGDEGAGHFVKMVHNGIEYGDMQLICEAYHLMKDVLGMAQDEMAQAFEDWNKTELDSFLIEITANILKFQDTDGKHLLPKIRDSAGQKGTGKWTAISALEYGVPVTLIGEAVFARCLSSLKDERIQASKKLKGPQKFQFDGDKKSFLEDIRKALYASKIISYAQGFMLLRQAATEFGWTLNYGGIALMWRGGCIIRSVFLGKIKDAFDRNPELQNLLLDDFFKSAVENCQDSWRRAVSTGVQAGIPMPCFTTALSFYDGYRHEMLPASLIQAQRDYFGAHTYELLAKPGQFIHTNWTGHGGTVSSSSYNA
# Plasmodium falciparum protein kinase 6 (PK6, PF3D7_1337100), sequence (Q8IDW1 1-305): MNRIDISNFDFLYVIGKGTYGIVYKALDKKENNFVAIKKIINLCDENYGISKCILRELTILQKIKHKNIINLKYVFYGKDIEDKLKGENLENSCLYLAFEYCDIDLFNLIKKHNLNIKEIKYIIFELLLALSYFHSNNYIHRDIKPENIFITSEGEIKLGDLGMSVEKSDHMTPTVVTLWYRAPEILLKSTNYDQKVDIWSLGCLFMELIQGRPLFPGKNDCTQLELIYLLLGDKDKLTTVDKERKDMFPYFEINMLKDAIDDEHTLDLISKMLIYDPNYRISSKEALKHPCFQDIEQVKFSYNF
# Protein kinase 7 (PK7), Plasmodium falciparum 3D7 (PF3D7_0213400), sequence (Q7YTF7 1-343): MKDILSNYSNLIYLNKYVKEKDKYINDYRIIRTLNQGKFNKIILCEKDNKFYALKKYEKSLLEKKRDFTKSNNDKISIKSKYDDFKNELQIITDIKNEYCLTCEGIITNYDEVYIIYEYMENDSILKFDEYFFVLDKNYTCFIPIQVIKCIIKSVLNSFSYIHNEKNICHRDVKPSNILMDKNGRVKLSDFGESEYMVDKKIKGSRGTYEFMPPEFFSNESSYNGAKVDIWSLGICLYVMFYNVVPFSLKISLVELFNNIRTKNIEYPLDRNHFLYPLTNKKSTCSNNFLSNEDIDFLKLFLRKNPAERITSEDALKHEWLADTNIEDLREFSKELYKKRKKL
# Calcium-dependent protein kinase 1 (Plasmodium falciparum (isolate 3D7)), sequence (P62344 whole entry, looked up): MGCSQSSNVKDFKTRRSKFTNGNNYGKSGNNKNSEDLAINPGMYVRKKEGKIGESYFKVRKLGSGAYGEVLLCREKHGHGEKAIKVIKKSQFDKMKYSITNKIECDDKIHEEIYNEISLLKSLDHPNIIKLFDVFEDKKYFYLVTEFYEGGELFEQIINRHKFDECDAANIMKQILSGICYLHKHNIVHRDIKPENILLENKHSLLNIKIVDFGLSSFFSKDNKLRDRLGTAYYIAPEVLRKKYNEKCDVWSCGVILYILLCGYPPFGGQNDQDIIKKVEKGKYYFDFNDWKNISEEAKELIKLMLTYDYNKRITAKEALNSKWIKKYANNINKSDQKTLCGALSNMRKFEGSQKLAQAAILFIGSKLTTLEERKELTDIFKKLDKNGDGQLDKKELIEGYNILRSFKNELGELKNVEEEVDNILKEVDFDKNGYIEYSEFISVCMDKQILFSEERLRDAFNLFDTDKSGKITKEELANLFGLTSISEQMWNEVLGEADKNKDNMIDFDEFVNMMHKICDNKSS
smiles,measurement,setting,value
CC(=O)OC[C@H]1O[C@@H](Oc2cc(OC(C)=O)c3c(=O)cc(-c4ccc(OC(C)=O)cc4)oc3c2)[C@H](OC(C)=O)[C@@H](OC(C)=O)[C@@H]1OC(C)=O,inhibition,[1],6.51% (inactive)
same,luciferase signal,[2],80 AU (inactive)
COC(=O)C(C)c1ccc(C(=O)c2cccs2)cc1 (configuration not stated),parasite load remaining,[3],119% (inactive)
same,viability,[3],76.5%
same,inhibition,[1],-13.2% (inactive)
same,luciferase signal,[2],44 AU (inactive)
NC(=O)c1ccc[n+]([C@@H]2O[C@H](COP(=O)([O-])OP(=O)(O)OC[C@H]3O[C@@H](n4cnc5c(N)ncnc54)[C@H](OP(=O)(O)O)[C@@H]3O)[C@@H](O)[C@H]2O)c1,inhibition,[4],19.9%
same,score,[5],1.08
same,rescue above control,[6],9.74
same,cytochrome c release ratio,[7],0.78
same,inhibition of aggregation,[8],-21.6%
same,glutamate uptake change,[9],16.5%
same,inclusion score,[10],2
same,aggregation suppression score,[11],0.975
same,parasite load remaining,[3],169% (inactive)
same,viability,[3],83.2%
same,inhibition,[1],16.2% (inactive)
same,luciferase signal,[2],32 AU (inactive)
CC(=O)N[C@@H](CCC(=O)O)C(=O)O,inhibition,[4],24.8%
same,score,[5],1.29
same,rescue above control,[6],9.63
same,cytochrome c release ratio,[7],1.22
same,inhibition of aggregation,[8],74.1%
same,glutamate uptake change,[9],-6.23%
same,inclusion score,[10],2
same,aggregation suppression score,[11],1.35
same,parasite load remaining,[3],196% (inactive)
same,viability,[3],71.4%
same,inhibition,[1],13.8% (inactive)
NCCCCC(N)C(=O)NC(Cc1ccc(O)cc1)C(=O)NC(CCCCN)C(=O)O (stereo not drawn) (H-Lys-Tyr-Lys-OH; configuration not given here),inhibition,[4],-30.8%
same,score,[5],3.85
same,rescue above control,[6],16.1
same,cytochrome c release ratio,[7],0.94
same,inhibition of aggregation,[8],37.2%
same,glutamate uptake change,[9],-3.42%
same,inclusion score,[10],1
same,aggregation suppression score,[11],1.25
same,inhibition,[1],13.2% (inactive)
COC(=O)C(O)c1ccccc1 (configuration not stated),inhibition,[1],1.31% (inactive)
same,luciferase signal,[2],28 AU (inactive)
COC(=O)[C@@H]1OC(=O)C2OC23[C@@]1(C)CCC1[C@]2(C)C(C[C@H](O)[C@]13C)C(C)(C)[C@H](OC(C)=O)C[C@@H]2OC(C)=O (some centres not stated),inhibition,[1],-8.14% (inactive)
same,luciferase signal,[2],24 AU (inactive)
CSCCC(NC=O)C(=O)NC(C)C(=O)O (configuration not stated),inhibition,[4],3.66%
same,score,[5],1.03
same,rescue above control,[6],3.86
same,cytochrome c release ratio,[7],1.14
same,inhibition of aggregation,[8],81.6%
same,glutamate uptake change,[9],9.47%
same,inclusion score,[10],2
same,aggregation suppression score,[11],1.3
same,inhibition,[1],11.9% (inactive)
CC(=O)/C=C\[C@@H]1[C@@]2(C)CCCC(C)(C)C2CC[C@@]1(C)O (some centres not stated),inhibition,[1],14.1% (inactive)
same,luciferase signal,[2],348 AU (active)
CSCCC(NC=O)C(=O)NC(Cc1ccccc1)C(=O)O (stereo not drawn) (For-Met-Phe-OH; configuration not given here),inhibition,[4],0.6%
same,score,[5],1.4
same,rescue above control,[6],4.29
same,cytochrome c release ratio,[7],1.19
same,inhibition of aggregation,[8],59.3%
same,glutamate uptake change,[9],0%
same,inclusion score,[10],2
same,aggregation suppression score,[11],0.985
same,inhibition,[1],6.92% (inactive)
COC(=O)C1=CO[C@@H](O[C@@H]2O[C@H](CO)[C@@H](O)[C@H](O)[C@H]2O)[C@@H]2[C@@H](C)[C@@H](O)C[C@H]12,inhibition,[1],6.61% (inactive)
same,luciferase signal,[2],20 AU (inactive)
Cc1cccc2[nH]c(-c3cccc(-c4ccc(NC(=O)Cc5ccc[n+]([O-])c5)cc4)c3)nc12,outcome,[12],inactive
same,outcome,[13],inactive
same,outcome,[14],inactive
same,outcome,[15],inactive
CC(C)C[C@H](C(=O)N[C@H](C(=O)Nc1nccs1)C(C)(C)C)[C@H](CCC(F)(F)F)N(O)C=O,outcome,[12],inactive
same,outcome,[13],inactive
same,outcome,[14],inactive
same,outcome,[15],inactive
